# Eya2 phos inh: qHTS Assay for Inhibitors of the Phosphatase Activity of Eya2. hit rate 0.006% among 330,000. recombinant Eya2, OMFP fluorescence dephosphorylation (OMFP is methylfluorescein phosphate). Potency, µM (doses to about 76.9 µM), for the others: top-dose activity, negative = inhibition, most hits filed as inhibitors. Protein phosphatase EYA2 (Homo sapiens), O00167; active = well fitted inhibition curve with a large enough effect; inconclusive = small, poorly fitted or top-dose-only effect, or effect the other way; also: potency is read from the fitted curve at half-maximal effect
#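 Eya2 (0.2 uM) preincubated 10 min at ambient with compound, then OMFP substrate added at 50 uM; 10 min reaction in 50 mM HEPES pH 7.5, 50 mM NaCl, 5 uM MgCl2, 0.05% BSA, 1 mM DTT. Fluorescence read at Ex 485/Em 525 nm.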
# CCT chaperon mod: High-Throughput Screening for Modulators of Cytosolic Chaperonin Activity; activity change, % (test concentration not listed), hits read low; hit rate 0.3% among 360,000; purified chaperonin ATPase assay, HTRF ADP detection, 30 min; in the data active = activity change below about -30%
#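 We incubate TRiC, 40 or 20 nM final, with library compounds at 76 uM and 10 uM ATP for 30 min at 37 °C. ADP formed is detected with Transcreener HTRF reagents after 30 min at room temperature.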
# Six1-Eya2 inh: qHTS Assay for Inhibitors of the Six1/Eya2 Interaction | Homeobox protein SIX1 (Homo sapiens) + Protein phosphatase EYA2 (Homo sapiens), … | AlphaScreen GST-Six1/His-Eya2 binding, biochemical; active compounds read low | activity change, % (test concentration not listed) | hit rate 0.56% among 360,000 | AID 651725, 2012
#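 AlphaScreen with GST-Six1 and His-Eya2 (5X mix: 250 nM and 500 nM), glutathione donor and nickel acceptor beads; buffer 50 mM Tris pH 8.0, 300 mM NaCl, 1 mM TCEP; 1 h at 37 C in the dark.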
# CtBP-E1A blk: qHTS Assay for Inhibitors of the CtBP/E1A Interaction; AlphaScreen GST-E1A/His-CtBP binding, 1536-well; active compounds read low; activity change, % (test concentration not listed); hit rate 0.49% among 340,000; AID 651724, 2012
#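 Steps: dispense buffer (Tris pH 8.0, NaCl 300 mM, TCEP 1 mM, BSA, Tween 20); add 5X protein mix (GST-E1A, His-CtBP, 125 nM each); pin 23 nL compound; 2 h at 37 °C, dark; add 5X beads (50 ug/mL); 1 h; read.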
# PI4K2A block: qHTS for small molecular inhibitors of PI4K2A; AID 1346378, 2018; activity change, negative = inhibition, % at 76.9 µM; Phosphatidylinositol 4-kinase type 2-alpha (Homo sapiens), Q9BTU6; purified PI4K2A, ADP-Glo luminescence, 1 h; active compounds read low; hit rate 0.13% among 420,000; in the data active = activity change below about -50%; inconclusive = mostly about -30% to -49%;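 also: -100% = wells without enzyme as full effect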
# Target sequence (Q9BTU6 whole entry, looked up): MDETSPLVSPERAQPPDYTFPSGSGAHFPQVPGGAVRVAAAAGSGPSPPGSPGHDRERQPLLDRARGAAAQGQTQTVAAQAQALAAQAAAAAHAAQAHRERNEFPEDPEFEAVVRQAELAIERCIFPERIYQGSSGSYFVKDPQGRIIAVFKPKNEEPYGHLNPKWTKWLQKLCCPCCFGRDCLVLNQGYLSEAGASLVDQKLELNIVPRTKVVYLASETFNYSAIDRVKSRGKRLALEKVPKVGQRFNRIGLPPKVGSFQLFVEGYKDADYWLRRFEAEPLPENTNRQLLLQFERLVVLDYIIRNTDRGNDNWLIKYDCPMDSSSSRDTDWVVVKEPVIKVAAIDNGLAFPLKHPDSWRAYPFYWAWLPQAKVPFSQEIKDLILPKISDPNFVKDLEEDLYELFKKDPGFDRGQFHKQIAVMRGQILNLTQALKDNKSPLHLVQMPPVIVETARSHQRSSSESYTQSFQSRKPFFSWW
#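 ADP-Glo luminescence measured ADP generated by PI4K2A enzyme (4 ug/mL before mixing) with 1.2 mM PI substrate (pre-mix) and 300 microM ATP (pre-mix). Tris pH7.5 buffer with MgCl2, Triton X-100; 1 h reaction at ambient temperature.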
# An asterisk follows results filed as active; i = inactive; ? = inconclusive; . = not tested or not shown; ! = not confirmed by another sample. This is a sample that favours compounds with a hit; in the whole collection about 0.97% have one here. Rule as the data show it, unless noted: active = activity change below about -65%; inconclusive = mostly about -30% to -63%; inactive = weaker than that. Unless noted, % is scaled to controls: 0 for no effect and ±100 for the full control effect.
SMILES,Eya2 phos inh,CCT chaperon mod,Six1-Eya2 inh,CtBP-E1A blk,PI4K2A block
Cc1ccc2c(c1)C1CN(C)CCC1N2 (configuration not stated),.,.,.,.,i
CCn1nc(/C=C/c2ccccc2)nc2c(=O)n(C)c(=O)nc1-2,-0.8%,2.4,-27.5,12.9,-69.0*
COc1ccccc1/C=N/N=C(/N)N[N+](=O)[O-],6.2%,-0.4,3.7,-4.8,-1.6
CC(C)(N)Cc1ccccc1Cl,.,.,.,.,1.3
CCN(CC)c1ccc(N=Cc2c(O)n(Cc3ccccc3)c(=O)[nH]c2=O)cc1,-14.4%,0.3,-72.2*!,47.7,1.5
CC[N+]1(CC)CCC(OC(=O)C(O)(c2ccccc2)c2ccccc2)C1 (configuration not stated),.,.,.,.,2.1
CCOC(C(=O)OCCN(C)C)(c1ccccc1)c1ccccc1,.,.,.,.,3.8
NC(=O)CI,-0.9%,.,.,.,-54.3*
COc1ccc(Cn2c(O)c(/C=N/NC(=O)c3ccccc3O)c(=O)[nH]c2=O)cc1,-5.5%,-2.9,-87.4*,-71.7*,-4.2
CCn1c(O)c(/C=N/NC(=O)c2ccccc2)c(=O)[nH]c1=S,-2.1%,-4.6,-92.9*,-91.2*,-2.3
CCOc1ccc(-n2c(/C=C/c3ccccc3)nc3ccccc3c2=O)cc1,.,.,.,.,-4.9
N/C(=N\N=C\c1ccc(O)cc1O)N[N+](=O)[O-],21.6%,1.8,-73.5*,-83.2*,-5.9
O=C(N/N=C/c1c(O)n(Cc2ccccc2)c(=O)[nH]c1=O)c1ccccc1O,0.2%,-3.0,-88.8*,0.2,2.9
C[C@]12CCC3C(CC[C@H]4C[C@H](O)CC[C@]34C)C1C[C@H](O)[C@H]2O (some centres not stated),.,-0.8,-4.6,7.1,7.3
CO/C=C(/C(=O)OC)c1ccccc1Oc1cc(Oc2ccccc2C#N)ncn1,.,.,.,.,i
C[C@]12CCC3C(CC[C@H]4C[C@@H](O)CC[C@]34C)C1=CC[C@@H]2O (some centres not stated),.,-35.1*,-9.3,7.8,-7.5
COc1ccc(/C=C2/C(=O)N(Cc3ccco3)C(=O)N(C(C)C)C2=O)cc1,10.8%,1.1,0.3,.,-20.8
C[C@]12CC[C@H]3[C@@H](CCC4=CC(=O)CC[C@@H]43)[C@@H]1CC[C@@H]2OC(=O)CCc1ccco1,.,.,.,.,1.1
C[C@]12Cc3cn[nH]c3C[C@@H]1CC[C@@H]1[C@@H]2CC[C@@]2(C)[C@H]1CC[C@]2(C)O,.,.,.,.,2.2
Cc1cccc(-n2c(/C=C/c3ccccn3)nc3ccccc3c2=O)c1,-16.3%,-38.3*,-0.8,2.3,4.2
COc1ccc(Cn2c(O)c(/C=N/NC(=O)c3ccncc3)c(=O)[nH]c2=O)cc1,?,0.6,?,?,-0.8
COc1ccc(Cn2c(O)c(/C=N/NC(=O)c3ccccc3)c(=O)[nH]c2=O)cc1,1.4%,-2.0,?,-84.8*,-4.4
C[C@]12CCC(=O)C=C1CC[C@@H]1[C@H]3CC[C@](C)(O)[C@@]3(C)CC[C@@H]12,.,.,.,.,i
COc1ccc(-n2c(/C=C/c3ccc4c(c3)OCO4)nc3ccccc3c2=O)cc1,-4.1%,-40.1*,12.9,6.1,-6.1
O=C(N/N=C/c1c(O)n(Cc2ccc(F)cc2)c(=O)[nH]c1=O)c1ccccc1O,-4.3%,-2.5,-88.1*,?,1.4
SMILES,Eya2 phos inh,CCT chaperon mod,Six1-Eya2 inh,CtBP-E1A blk,PI4K2A block
CC(=NNC(=S)N1CC2CCC(CC2)C1)c1nccs1,.,-2.7,-89.3*,-96.5*,26.4
CCC(C)C(C)(COC(N)=O)COC(N)=O (configuration not stated),.,.,.,.,4.9
CCOc1ccc(-n2c(-c3cccs3)nc3ccccc3c2=O)cc1,-16.9%,-1.0,0.1,2.1,-4.6
CC(C(O)c1ccccc1)N(C)C/C=C/c1ccccc1 (configuration not stated),.,.,.,.,3.4
Fc1cc(Br)ccc1CBr,.,.,.,.,-6.7
COc1cc(OC)c(OC)cc1/C=C1/C(=O)NC(=O)N(Cc2ccccc2)C1=O,-7.1%,0.4,-5.4,0.0,-52.7*
CCOC(=O)CC1c2ccccc2-n2nncc2CN1C (configuration not stated),.,-86.1*,6.9,-2.8,6.8
C[n+]1ccc(-c2ccccc2)c2ccccc21,8.3%,-31.7*,-0.2,-0.1,-1.5
C=CCC1=C(C)C(OC(=O)C2C(C=C(C)C)C2(C)C)CC1=O (configuration not stated),.,.,.,.,i
COC1=CC(=O)OC(CCc2ccc3c(c2)OCO3)C1 (configuration not stated),.,-31.7*,-1.8,6.2,-0.4
CC(C)N1C(=O)/C(=C/C=C/c2ccco2)C(=O)N(Cc2ccco2)C1=O,8.5%,1.1,?,10.7,-58.8*
c1ccc(N2CCNCC2)cc1,.,.,.,.,2.5
NC(Cc1cc(O)c(O)cc1O)C(=O)O (configuration not stated),-20.5%,.,.,.,-80.2*
CCOC(=O)CC1c2ccccc2-n2nncc2CN1CC1CCCCC1 (configuration not stated),.,1.2,1.7,2.5,-0.4
O=C1NC(=O)C(=Cc2ccccc2OCCOc2ccc([N+](=O)[O-])cc2)C(=O)N1,?,-32.5*,-15.6,-7.6,-25.5
CN1C(=O)C(=Cc2ccccc2OCCOc2ccc([N+](=O)[O-])cc2)C(=O)N(C)C1=O,3.8%,-2.4,-10.4,-10.9,-8.1
O=c1[nH]cc(N(CCCl)CCCl)c(=O)[nH]1,.,.,.,.,-67.3*
CCOC(=O)C1(c2ccccc2)CCN(CCc2ccc(N)cc2)CC1,.,.,.,.,2.2
C1CN2CCC1CC2,.,.,.,.,4.7
CC(Cc1ccccc1)NCCCCl (configuration not stated),.,.,.,.,1.5
CCn1nc(-c2cccs2)nc2c(=O)n(C)c(=O)nc1-2,?,1.1,-13.5,-17.7,-60.7*
O=C(N/N=C/c1c(O)n(CCc2ccc(F)cc2)c(=O)[nH]c1=O)c1ccccc1,2.4%,-5.2,-9.2,-4.9,1.7

# Compound activity from PubChem.
